HCMV inh: blocks human cytomegalovirus replication; HFF cells, HCMV-luciferase reporter, 72 h; active compounds read low; activity change, negative = inhibition, % at 57.5 µM; hit rate 4.5% among 410,000; in the data active = activity change below about -60%; inconclusive = no clear call, values can overlap the other calls; inactive = above about -39%; note: % is set by controls: 0 for no effect and ±100 for the full control effect
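HFF cells seeded 16 h at 37C, treated with compounds, infected with luciferase-reporter HCMV at MOI 1 PFU/cell; luciferase read at 72 h post infection, normalized to buffer-only and Salinomycin controls.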
Pf growth 48h: P. falciparum growth inhibition at 48 hours (one generation). hit rate 5.9% among 310,000. P. falciparum luciferase growth in erythrocytes, 48 h. Potency, µM (top dose mostly 28.7 µM), without a hit: at the highest dose activity change, negative = inhibition, most hits filed as inhibitors; note: potency is the fitted concentration of half-maximal effect; % is set by controls: 0 for no effect and ±100 for the full control effect
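Luciferase-expressing parasites in RBCs, 2% Hct / 0.1% parasitemia final; RPMI 1640 + 0.5% Albumax; 37 C, 5% CO2, one generation; luminescence read-out, lower signal = inhibition.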
Pf growth 96h: P. falciparum growth inhibition at 96 hours | P. falciparum luciferase reporter growth, 96 h | Potency, µM (highest dose often 28.7 µM), for the others: top-dose activity change, negative = inhibition, usual class: inhibitors | hit rate 6.9% among 320,000 | AID 504834; note: potency is the fitted concentration of half-maximal effect; % is set by controls: 0 for no effect and ±100 for the full control effect
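Delayed-death screen, second-generation endpoint: infected erythrocytes, 2% hematocrit, 0.05% parasitemia final; 96 hours at 37 C, 5% CO2; luciferase detection reagent; luminescence decrease equals reduced growth.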
Shiga inhibitor: blocks Shiga toxin action in Vero cells; inhibition, % at 38.7 µM; hit rate 9.2% among 290,000; Vero cells, Shiga toxin protein synthesis inhibition reporter; in the data active = inhibition mostly above about 28%, no sharp cut-off; inactive = mostly below about 43%; note: 0% is about no effect
HCV inh: HCV inhibition; Huh7.5.1 HCVcc-Cre infection, luciferase reporter, 44 h; Potency, µM (doses to about 41.8 µM), inactives show top-dose activity change, negative = inhibition, most hits filed as inhibitors; hit rate 3.4% among 340,000; AID 651820; note: potency is the fitted concentration of half-maximal effect; % is set by controls: 0 for no effect and ±100 for the full control effect
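Infectious HCV cell culture screen: compound-treated cells (1,000/well, pre-plated 4 h) are infected with HCVcc-Cre at roughly 0.5 moi and grown 44 h. Infection is quantified by luciferase signal after 15 min substrate incubation at room temperature.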
Cycloheximide cs: counter-screen hit for Shiga toxin inhibitors, cycloheximide; max response, %; cell reporter, cycloheximide protein synthesis inhibition counterscreen; hit rate 12% among 300,000; in the data active = max response mostly above about 13%, no sharp cut-off; inactive = mostly below about 14%; note: read at 38.3 µM for the half of the compounds with a filed dose; 0% is about no effect
Active calls of the source: *; ? = inconclusive; . = no result shown; [ ] = dose if it differs, or a comment. Shown are actives, neighbours in structure and some others; about 21% of the full set was active somewhere. Unless noted, calls come from the whole dose curve; as a rule, active = well fitted inhibition curve with a large enough effect; inconclusive = small, poorly fitted or top-dose-only effect, or another doubt; inactive = no such curve, though single readings can be large or run the other way.

SMILES	HCMV inh	Pf growth 48h	Pf growth 96h	Shiga inhibitor	HCV inh	Cycloheximide cs
Cc1n[nH]c(=O)c2c(NC(=O)CSc3nn(-c4ccccc4)c(=S)s3)oc(C)c12	-98*	50%	26%	.	19%	.
CCOC(=O)N1CCN(C(=O)c2c(C)nn(-c3cccc(C)c3)c2-n2cccc2)CC1	0	.	.	.	.	.
CCCc1nc2oc3c(Cl)ncnc3c2c2c1CCCC2	11	-3%	41%	-7	-21%	0
Cc1cccc(C)c1NC(=O)c1cc(-c2ccccn2)nc2ccccc12	69	-26%	?	-22	-24%	6
Cc1ccccc1C(=O)N1CCN(c2ccc(NC(=S)NC(=O)c3ccco3)cc2)CC1	-87*	?	-27%	-3	6%	1
Cc1cc(C)c(Cn2c3ccccc3c3cnn(CC(=O)NCc4ccc(Cl)cc4)c(=O)c32)c(C)c1	17	.	.	.	.	.
CCOCC(=O)NC1CCc2cc(OC(=O)COCC)c(OC)c(OC)c2-c2ccc(SC)c(=O)cc21 (centres undefined)	?	.	.	.	22%	.
O=C(NC1CC1)C1=C[C@@H](c2csc3ccccc23)C[C@@H](OCCCCO)O1	-37	10µM*	13µM*	-4	-2%	-7
Cc1ccccc1Nc1nc(-c2sc(NC(=O)c3cccc(Cl)c3)nc2C)cs1	.	?	?	44	.	19*
CCn1c(/C=C/c2ccc(O)c(O)c2)nc2ccccc2c1=O	-16	?	?	2	-22%	0
COc1ccc2cc(C(C)CO)ccc2c1 (centres undefined)	.	-2%	15%	.	.	.
COc1ccc(OCCSc2nc(-c3ccccc3)cc(=O)[nH]2)cc1	?	-11%	?	-6	6%	13
Cc1onc(-c2c(Cl)cccc2Cl)c1C(=O)NCc1ccccn1	-36	-18%	2.1µM*	-3	8%	-2
CC(=O)Oc1ccc(-c2nc3ccccc3c(=O)o2)cc1	48	?	17%	-4	0%	4
CN(C)S(=O)(=O)c1ccc(N2CCCC2)c(C(=O)NNC(=O)c2ccc(F)cc2)c1	-13	-21%	-29%	.	13%	.
CCOC(=O)c1c(NC(=O)Cn2nc(C(=O)O)c3ccccc3c2=O)sc2c1CCC(C)C2 (centres undefined)	-28	-5%	35%	-7	-10%	13
COc1cc(SSc2cc(OC)cc([N+](=O)[O-])c2N)c(N)c([N+](=O)[O-])c1	-98*	?	9.3µM*	18	-13%	8
Cc1cc(Cl)c(OCCCNCc2ccccc2)c(Br)c1	20	?	?	-19	25µM*	-2
COC(=O)c1c(-c2cccs2)csc1NC(=O)c1ccc(Br)cc1	24	.	.	.	.	.
CCCNC(=S)NC1CC2CCCC(C1)N2Cc1ccc(F)cc1 (centres undefined)	60	?	?	-8	-25%	-7
COc1ccc(C(OCC(O)CNCCc2ccccc2)c2ccc(OC)cc2)cc1 (centres undefined)	-28	9.3µM*	4.1µM*	-2	?	-6
O=Nc1c(-c2ccccc2)cc2ccccn12	?	4.7µM*	9.3µM*	130*	-24%	48*
O=C(N/N=C/c1ccccn1)c1cccc(S(=O)(=O)N2CCCC2)c1	-30	-15%	11%	-1	9%	-3
Cc1ccc(NC(=O)C2(S(=O)(=O)c3ccc(C)cc3)CC2)cc1	-12	8%	.	-3	-17%	11
BrCCOCCOc1ccc2ccccc2c1	1	56%	2%	26	2%	65*
COc1ccc(C2=NN3C(C2)c2ccccc2OC32C(=O)N(C)c3ccccc32)cc1 (centres undefined)	180	?	-4%	109*	-10%	62*
O=[N+]1C2=C(CCCC2)N([O-])C12CCCC2	8	15%	31%	-3	11%	2
COc1ccc(CNC(=O)c2cnn(-c3ccc(OC)cc3)c2C2CCN(C(=O)OC(C)(C)C)CC2)cc1	0	.	.	.	.	.

Source: PubChem BioAssay
